Calls of active or inactive are those of the source. Unless noted, no rule for the calls is given here.
Columns and labels:
[1] = resazurin metabolic signal in HepG2 cells – cell-based, resazurin fluorescence, 24 h, PK04 Diversity Set, profiling panel (AID 1172); details: HepG2 viability, higher = more signal
[2] = budding yeast growth changes without added modifier – OD600, strain BY4716, 24 h, basal condition, primary screen (AID 1173); details: S. cerevisiae BY4716 growth, OD600, 24 h; higher = more signal, called active from +8 up or from −8 down
[3] = viability profiling in MM1S myeloma cells – cell-based, resazurin fluorescence, basal, 24 h, PK04 Diversity Set, profiling panel (AID 1174); details: higher = more signal, called active from +8 up or from −8 down;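 also: MM1S multiple myeloma cell line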
[4] = molecular target: Dihydroorotate dehydrogenase (quinone), mitochondrial (Plasmodium falciparum (isolate 3D7)) (UniProt Q08210); test: inhibition of P. falciparum DHODH – biochemical, C-terminal His tag, absorbance 600 nm, primary screen (AID 1175); details: PfDHODH enzyme, DCIP absorbance 600 nm; higher = more signal, called active from +8 up or from −8 down;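 also: recombinant parasite enzyme with a five histidine tag at its C terminus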
Chain of Dihydroorotate dehydrogenase (quinone), mitochondrial (Plasmodium falciparum (isolate 3D7)) (Q08210 whole entry, looked up): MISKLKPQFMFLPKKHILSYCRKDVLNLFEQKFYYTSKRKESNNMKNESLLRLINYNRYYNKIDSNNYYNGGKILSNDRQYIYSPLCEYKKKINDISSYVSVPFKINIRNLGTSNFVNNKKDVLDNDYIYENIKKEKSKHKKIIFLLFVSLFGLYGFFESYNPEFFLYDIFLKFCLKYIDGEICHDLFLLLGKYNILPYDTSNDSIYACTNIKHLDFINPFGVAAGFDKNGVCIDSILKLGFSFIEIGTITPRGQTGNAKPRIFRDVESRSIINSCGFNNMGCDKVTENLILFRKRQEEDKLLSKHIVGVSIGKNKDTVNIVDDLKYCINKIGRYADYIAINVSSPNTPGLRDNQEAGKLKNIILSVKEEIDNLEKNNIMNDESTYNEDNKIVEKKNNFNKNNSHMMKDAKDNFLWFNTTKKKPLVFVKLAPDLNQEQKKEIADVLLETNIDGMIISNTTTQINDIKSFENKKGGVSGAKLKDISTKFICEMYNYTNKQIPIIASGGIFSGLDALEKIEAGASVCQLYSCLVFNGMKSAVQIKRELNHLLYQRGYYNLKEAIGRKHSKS

[5] = inhibition of PAO1 biofilm formation – strain PAO1, LB-PBS medium, absorbance 600 nm, primary screen (AID 1176); details: P. aeruginosa PAO1 growth/biofilm, A600, 12 h; higher = more signal
[6] = growth modulation of vineyard yeast isolate – strain RM11-1a, OD600, basal, 24 h, primary screen (AID 1177);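 also: cultures grown under basal conditions with no added stressor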; details: S. cerevisiae RM11-1a growth, OD600, 24 h; higher = more signal, called active from +8 up or from −8 down
[7] = growth of efflux-deficient E. coli DRC39 – strain DRC39, OD650, 24 h, E. coli filamentation inducers, primary screen (AID 1178);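 also: growth measured as culture turbidity by optical density at 650 nm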; details: E. coli DRC39 acrAB, higher = more signal, called active from +8 up or from −8 down
[8] = growth of efflux-deficient E. coli DRC39 – strain DRC39, OD650, 48 h, E. coli filamentation inducers, primary screen (AID 1179);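 also: screen aims at cell division blockers that make cells filament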; details: E. coli DRC39 delta-acrAB growth, higher = more signal, called active from +8 up or from −8 down
[9] = viability profiling in RPMI8226 myeloma cells – cell-based, resazurin fluorescence, basal, 24 h, PK04 Diversity Set, profiling panel (AID 1180); details: higher = more signal;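 also: RPMI8826 multiple myeloma cell line at 5000 cells per well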
[10] = molecular target: E3 ubiquitin-protein ligase XIAP (Homo sapiens) (UniProt P98170); test: small molecules binding XIAP protein – biophysical, small-molecule microarray, fluorescence 635 nm, primary screen (AID 1181); details: higher = more signal;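 also: score merges 667 nm emission and signal to noise over triplicate slides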
Chain of E3 ubiquitin-protein ligase XIAP (Homo sapiens) (P98170 whole entry, looked up, the tested form may be a part): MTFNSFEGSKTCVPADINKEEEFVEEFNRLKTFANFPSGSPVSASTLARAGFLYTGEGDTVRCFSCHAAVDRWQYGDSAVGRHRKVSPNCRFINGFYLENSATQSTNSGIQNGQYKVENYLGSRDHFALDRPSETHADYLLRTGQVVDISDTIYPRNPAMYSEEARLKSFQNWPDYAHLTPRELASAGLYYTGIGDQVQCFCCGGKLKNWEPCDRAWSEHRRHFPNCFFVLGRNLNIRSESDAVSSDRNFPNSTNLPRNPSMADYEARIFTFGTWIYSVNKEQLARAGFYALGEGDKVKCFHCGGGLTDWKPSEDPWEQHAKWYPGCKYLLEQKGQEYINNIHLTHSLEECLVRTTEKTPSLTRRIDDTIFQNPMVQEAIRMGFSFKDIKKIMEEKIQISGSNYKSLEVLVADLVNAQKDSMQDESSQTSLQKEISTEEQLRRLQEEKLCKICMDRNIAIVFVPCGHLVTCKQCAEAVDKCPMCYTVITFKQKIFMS

[11] = test system: XIP peptide (Xip251-270) binding; test: XIP fragment 251-270 binding compounds – biochemical, small-molecule microarray, fluorescence 635/667 nm, 0.1 µg/mL protein, primary screen (AID 1182); details: fluorescent protein binding, 635 nm, higher = more signal, called active from +8 up or from −8 down
[12] = test system: XIP peptide (Xip251-270); test: compounds binding XIP fragment 251-270 – biochemical, small-molecule microarray, fluorescence 635/667 nm, 0.5 µg/mL protein, primary screen (AID 1183); details: fluorescence 635 nm, higher = more signal
[13] = blood-stage malaria parasite viability loss – strain 3D7, DAPI fluorescence, 100 nL, primary screen (AID 1184);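 also: parasites grown inside human red blood cells in medium with human serum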; details: P. falciparum 3D7 growth, 3 d, higher = more signal
[14] = molecular target: Homeobox protein Hox-A13 (Mus musculus) (UniProt Q62424); test: disruptors of Hoxa13 oligonucleotide interaction – biochemical, fluorescence polarization, labeled oligonucleotide, primary screen (AID 1185); details: Hoxa13:DNA binding, 15 min, higher = more signal, called active from +8 up or from −8 down
Chain of Homeobox protein Hox-A13 (Mus musculus) (Q62424 whole entry, looked up): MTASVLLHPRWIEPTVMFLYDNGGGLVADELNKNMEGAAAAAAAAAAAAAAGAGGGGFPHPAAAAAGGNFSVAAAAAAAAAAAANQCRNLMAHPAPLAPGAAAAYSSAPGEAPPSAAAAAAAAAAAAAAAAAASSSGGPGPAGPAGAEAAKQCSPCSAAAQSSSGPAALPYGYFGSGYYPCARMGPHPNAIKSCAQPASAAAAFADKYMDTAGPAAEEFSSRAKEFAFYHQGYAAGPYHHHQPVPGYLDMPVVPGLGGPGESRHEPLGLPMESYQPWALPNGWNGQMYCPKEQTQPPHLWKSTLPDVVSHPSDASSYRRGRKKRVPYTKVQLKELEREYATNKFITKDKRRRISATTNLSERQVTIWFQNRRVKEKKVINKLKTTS

[15] = blockers of DNA damage checkpoint Chk1 activation – imaging, HeLa, hydroxyurea, phospho-Chk1 antibody, percent positive cells, primary screen (AID 1186); details: hydroxyurea-induced phospho-Chk1 immunofluorescence imaging, higher = more signal
[16] = blockers of DNA damage checkpoint Chk1 activation – imaging, HeLa, hydroxyurea, phospho-Chk1 nuclear intensity, primary screen (AID 1187); details: hydroxyurea-induced phospho-Chk1 immunofluorescence imaging, higher = more signal

Row | Structure (SMILES) | z-score [1] | z-score [2] | z-score [3] | composite z-score [4] | z-score [5] | z-score [6] | z-score [7] | z-score [8] | z-score [9] | composite z-score [10] | composite z-score [11] | composite z-score [12] | z-score [13] | z-score [14] | z-score [15] | z-score [16]
1 | CN1C(=O)C2C=CC(C(O)c3ccccn3)N(Nc3ccccc3)C2C1=O (stereo not drawn) | -1.03 | 0.727 (inactive) | -0.467 (inactive) | 1.42 (inactive) | 1.28 (inactive) | 1.57 (inactive) | -0.206 (inactive) | -0.387 (inactive) | -0.878 | 0.742 | 0.632 (inactive) | 0.325 | 0.0014 | -7.19 (inactive) | -0.827 (inactive) | -1.12 (inactive)
2 | COc1ccc(NN2C(C(O)c3ccc(OC)c(OCc4ccccc4)c3)C=CC3C(=O)N(C4CCCCC4)C(=O)C32)cc1 (stereo not drawn) | 1.03 | -1.76 (inactive) | 0.0269 (inactive) | -0.0522 (inactive) | 0.946 (inactive) | -0.221 (inactive) | -0.101 (inactive) | 1.19 (inactive) | 0.0424 | -0.141 | -0.137 (inactive) | 0.628 | -1.02 | -1.81 (inactive) | -0.487 (inactive) | -0.892 (inactive)
3 | O=C(CS)NCCCCCCNC(=O)[C@H]1C[C@H]2C(=O)NCC(=O)N2[C@H]1c1ccc(O)cc1 | -0.0808 | 0.309 (inactive) | -0.722 (inactive) | -0.864 (inactive) | 0.395 (inactive) | -0.14 (inactive) | -0.389 (inactive) | -0.405 (inactive) | -0.521 | 0.102 | 0.545 (inactive) | 0.832 | 0.509 | -2.43 (inactive) | 0.419 (inactive) | 0.37 (inactive)
4 | O=C(O)[C@H]1C[C@H]2C(=O)NCC(=O)N2[C@H]1c1ccc(O)cc1 | 1.46 | -1.25 (inactive) | 0.866 (inactive) | -0.592 (inactive) | 0.0904 (inactive) | -0.804 (inactive) | 1.49 (inactive) | 1.51 (inactive) | 0.839 | -0.211 | 0.267 (inactive) | -0.212 | 0.137 | -0.43 (inactive) | 0.0056 (inactive) | 0.0301 (inactive)
5 | Cc1ccc(S[C@]2(C(=O)NCCN3CCOCC3)CC(=O)N(Cc3cc(C(F)(F)F)cc(C(F)(F)F)c3)[C@@H]2c2ccc(CO)cc2I)cc1 | 1.21 | -5.83 (inactive) | -2.06 (inactive) | -0.483 (inactive) | -0.407 (inactive) | -2.09 (inactive) | 0.106 (inactive) | 1.09 (inactive) | -2.33 | -0.419 | 0.476 (inactive) | 0.241 | 0.439 | -2.98 (inactive) | -0.064 (inactive) | -0.0538 (inactive)
6 | COCCOC(=O)N1C(=O)[C@@]2(c3cc(C#CCC(C(=O)OC)C(=O)OC)ccc31)[C@H](c1ccccc1OCCO)N1[C@H](c3ccccc3)[C@H](c3ccccc3)OC(=O)[C@H]1[C@@H]2C(N)=O | -0.592 | 0.9 (inactive) | -9.3 (active) | 0.47 (inactive) | 0.774 (inactive) | 1.97 (inactive) | 0.116 (inactive) | 0.857 (inactive) | -7.24 | -0.0874 | 0.547 (inactive) | 0.827 | -2.07 | -1.36 (inactive) | -0.192 (inactive) | -0.0971 (inactive)
7 | O=C1c2ccccc2[C@@]2(Cc3ccccc3N(Cc3ccccc3)C2=O)[C@H](c2ccc(CO)cc2)N1C1CCCCC1 | 0.281 | 1.61 (inactive) | -0.242 (inactive) | -11.6 (active) | 0.407 (inactive) | 1.57 (inactive) | 0.281 (inactive) | 0.256 (inactive) | -0.0776 | -0.239 | -0.204 (inactive) | 0.299 | -0.0438 | -1.21 (inactive) | 0.0191 (inactive) | 0.359 (inactive)
8 | COCCOC(=O)N1C(=O)[C@@]2(c3cc(C#Cc4ccc(OC)cc4)ccc31)[C@H](C(=O)N1CCN(c3ncccn3)CC1)[C@H]1C(=O)O[C@H](c3ccccc3)[C@H](c3ccccc3)N1[C@@H]2c1ccc(O)cc1 | -0.221 | 0.558 (inactive) | -1.68 (inactive) | -1.45 (inactive) | 1.42 (inactive) | -0.604 (inactive) | -0.0707 (inactive) | 1.09 (inactive) | 0.0808 | 0.134 | 0.0853 (inactive) | 0.481 | -1.38 | 0.261 (inactive) | -0.0134 (inactive) | -0.454 (inactive)
9 | COCCOC(=O)N1C(=O)[C@@]2(c3ccccc31)[C@H](C(=O)NC[C@H](O)c1ccccc1)[C@H]1C(=O)O[C@H](c3ccccc3)[C@H](c3ccccc3)N1[C@@H]2c1ccc(OCCO)cc1 | 1.09 | 1.42 (inactive) | -1.04 (inactive) | -0.0923 (inactive) | 2.36 (inactive) | 1.61 (inactive) | 0.649 (inactive) | -0.559 (inactive) | -0.744 | -0.156 | 0.868 (inactive) | 0.645 | -2.02 | -4.33 (inactive) | -0.293 (inactive) | -0.262 (inactive)
10 | Cc1ccccc1C(O)C1C=CC2C(=O)N(C)C(=O)C2N1Nc1ccccc1 (stereo not drawn) | -1.19 | -0.532 (inactive) | -1.32 (inactive) | -0.513 (inactive) | 1.07 (inactive) | -0.547 (inactive) | -0.688 (inactive) | -0.611 (inactive) | -1.61 | 0.179 | 0.381 (inactive) | 0.632 | 1.11 | -3.24 (inactive) | 0.251 (inactive) | -0.594 (inactive)
11 | COCCOC(=O)N1C(=O)[C@@]2(c3cc(C#CCNC(N)=O)ccc31)[C@H](c1ccc(O)cc1)N1[C@H](c3ccccc3)[C@H](c3ccccc3)OC(=O)[C@H]1[C@@H]2C(=O)Nc1nc2ccccc2s1 | 1.51 | -2.16 (inactive) | 1.38 (inactive) | -1.96 (inactive) | 3.22 (inactive) | -2.47 (inactive) | 2.74 (inactive) | 2.74 (inactive) | 0.803 | -0.115 | -0.236 (inactive) | -0.132 | 0.0446 | -0.523 (inactive) | -0.373 (inactive) | -0.669 (inactive)
12 | Cc1ccc(S[C@]2(C(=O)NC3CC3)CC(=O)N(C3CCCCC3)[C@@H]2c2ccc(CO)cc2I)cc1 | 0.57 | -0.134 (inactive) | -0.232 (inactive) | 1.44 (inactive) | 0.475 (inactive) | 0.537 (inactive) | 0.738 (inactive) | 0.377 (inactive) | -1.54 | -0.13 | 1.01 (inactive) | 0.784 | -1.34 | -4.11 (inactive) | -0.0105 (inactive) | 0.06 (inactive)
13 | COc1ccc(C(O)C2C=CC3C(=O)N(C)C(=O)C3N2Nc2ccccc2)cc1OCc1ccccc1 (stereo not drawn) | 0.043 | -12.9 (active) | -0.157 (inactive) | 0.669 (inactive) | 1.03 (inactive) | 1.17 (inactive) | -1.02 (inactive) | -1.05 (inactive) | -0.543 | 0.209 | 0.492 (inactive) | 0.879 | 0.039 | -4.69 (inactive) | 0.593 (inactive) | 0.344 (inactive)
14 | CO[C@H]1O[C@H](CO)[C@@H](OC(=O)Nc2ccc(Oc3ccccc3)cc2)[C@H](OC(=O)Nc2ccccc2)[C@H]1OC(=O)Nc1ccccc1 | -2.18 | -0.494 (inactive) | -2.36 (inactive) | -0.996 (inactive) | 1.97 (inactive) | 2.67 (inactive) | 1.57 (inactive) | 0.561 (inactive) | -2.48 | 0.0668 | 1.21 (inactive) | 0.916 | -2.21 | -1.38 (inactive) | -0.444 (inactive) | -0.307 (inactive)
15 | Cc1ccc(F)cc1S(=O)(=O)N[C@@H]1CCN(Cc2ccc(-c3ccccc3)cc2)C1 | -0.603 | -19.1 (active) | -3.27 (inactive) | -0.427 (inactive) | 0.425 (inactive) | -22.4 (active) | -20.5 (active) | -20 (active) | -2.16 | 0.0368 | 0.765 (inactive) | 0.479 | -1.89 | -4.9 (inactive) | -0.23 (inactive) | -0.0784 (inactive)
16 | O=C/C=C/c1ccc2c(c1)OCO2 | 0.134 | -12.8 (active) | -0.155 (inactive) | -1.32 (inactive) | 0.227 (inactive) | -1.87 (inactive) | -1.34 (inactive) | 0.594 (inactive) | -0.211 | -0.118 | -0.316 (inactive) | -0.232 | 0.775 | 1.04 (inactive) | 0.284 (inactive) | 0.774 (inactive)
17 | CC(=O)NCCCC[C@@H]1NC(=O)[C@@H]2C[C@H](C(=O)NCCCCN(C)C)[C@H](c3ccc(O)cc3)N2C1=O | 0.801 | -0.397 (inactive) | 0.925 (inactive) | -0.0536 (inactive) | -0.201 (inactive) | 0.037 (inactive) | 1.23 (inactive) | 1.51 (inactive) | 1.15 | -0.23 | -0.308 (inactive) | -0.208 | 0.101 | -0.795 (inactive) | -0.396 (inactive) | -0.291 (inactive)
18 | C=CCC(OC(C)=O)[C@@H]1[C@@H](N(Cc2ccc(-c3ccccc3)cc2)C(=O)Cc2ccc(F)cc2)c2cc(OCCCO)ccc2N1C(=O)c1ccc2ccccc2n1 (stereo partly drawn) | 1.29 | -0.186 (inactive) | 1.08 (inactive) | -0.203 (inactive) | -0.619 (inactive) | -0.452 (inactive) | 0.918 (inactive) | 0.761 (inactive) | 0.893 | 0.103 | -0.517 (inactive) | -0.32 | -1.35 | -1.5 (inactive) | 0.344 (inactive) | -0.0849 (inactive)

Reference: PubChem BioAssay
